Results filed as inconclusive are left out. The source made the active and inactive calls. The calls were made as follows: active = hit-call score of the fitted dose curve at least 0.9, where 1 is the maximum; inconclusive = response in the unintended direction; inactive = score below 0.9.
Experiment: ACEA_AR_antagonist_AUC_viability: ACEA Biosciences xCELLigence Real-Time Cell Analysis on Androgen Receptor Antagonism for Viability (AID 2283776);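 also: area under impedance growth curve at 80 h after dosing as viability; hits lower the growth signal relative to DMSO meaning cytotoxicity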
Description: ACEA_AR_antagonist is a cell-based, single-readout assay that uses 22Rv1, a human prostate cancer cell line, with measurements taken at 80 hours after chemical dosing in a 384-well plate, although TO5 and TO6 (mc0.srcf) used a 96-well plate. Differences in plate size can be ignored given data normalization.ACEA_AR_80hr is one of two assay component(s) measured or calculated from the […] assay. It is designed to make measurements of real-time cell-growth kinetics, a form of growth reporter, as detected with electrical impedance signals by Real-Time Cell Electrode Sensor (RT-CES) technology.Data from the assay component ACEA_AR_antagonist_AUC_viability was analyzed in the positive analysis fitting direction relative to DMSO as the negative control and baseline of activity. Using a type of growth reporter, loss-of-signal activity can be used to understand changes in the viability. Furthermore, this assay endpoint can be referred to as a secondary readout, because this assay has produced multiple assay endpoints where this one serves a viability function. To generalize the intended target to other relatable targets, this assay endpoint is annotated to the cell cycle intended target family, where the subfamily is cytotoxicity.
The xCELLigence system Multi-E-Plate stations were used to measure the time-dependent response to chemicals. Each compound was tested in an eight-point, 1:4 serial dilution series starting at a maximum final concentration of 100 uM. A maximum starting concentration of 0.5% DMSO was present in the 100 uM chemical samples and was diluted along with the test article dilution series. The screen was performed in biological duplicate using two separate, 96-well, E-Plates 96 for each dilution series (n = 2). Positive controls (MG132 and testosterone) and a negative control (assay media) were tested in quadruplicate on each testing plate. Then, 0.5% and 0.125% DMSO were tested in duplicates in each plate to serve as solvent controls for the 2 highest concentrations of testing compounds: 100 uM and 25 uM. Reference compounds were tested with 8 concentrations with 1:5 serial dilutions. All screening was carried out by ACEA Biosciences, Inc. (San Diego, CA). 22Rv1 cells purchased from ATCC were maintained in media supplemented with 10% fetal bovine serum (FBS). Before screening, 22Rv1 cells were preconditioned in assay medium. Cells were then detached and seeded in E-Plates 96 in assay medium. After overnight monitoring of growth once every hour, compounds were added to […] cells and remained in the medium until the end of the experiment. Cellular responses were then recorded once every 5 min for the first 5 h, and once every hour for an additional 100 h.
For `CC(O)COc1ccccc1` (centres undefined), the outcome was “inactive”. In the case of `CN(C)CCOC(c1ccccc1)c1ccccc1`, the outcome is reported as “inactive”. With `c1cnc2c(c1)ccc1cccnc12` the AC50 was 3.57 µM (active). In the case of `CCCCc1oc2ccccc2c1C(=O)c1cc(I)c(OCCN(CC)CC)c(I)c1`, the AC50 is reported as 9.15 µM (active). For `NCCN`, the outcome was “inactive”. In the case of `OCC(CO)(CBr)CBr`, the outcome is reported as “inactive”. With `Cc1cc(C(C)(C)C)c(O)c(C(C)(C)C)c1` the AC50 was 0.144 µM (active). In the case of `CCCCCCc1ccc(N)cc1`, the outcome is reported as “inactive”. For `Cc1cc(Cc2cc(C)cc(C(C)(C)C)c2O)c(O)c(C(C)(C)C)c1`, the AC50 was 21.4 µM (active). For `CCCCCCCCCC=CCC1CC(=O)OC1=O` (centres undefined), the outcome was “inactive”. With `COc1cc([N+](=O)[O-])ccc1N` the outcome was “inactive”. For `CCCCc1ccc2ccccc2c1S(=O)(=O)O`, the outcome was “inactive”. In the case of `CCc1ccccc1O`, the outcome is reported as “inactive”. In the case of `CC(=O)Nc1ccc(O)cc1`, the outcome is reported as “inactive”. For `Cc1cc(C(=C2C=CC(=Nc3ccc(S(=O)(=O)O)cc3)C=C2)c2ccc(Nc3ccc(S(=O)(=O)O)cc3)cc2)cc(S(=O)(=O)O)c1N`, the outcome was “inactive”. For `O=C(CCCN1CCC(O)(c2ccc(Cl)cc2)CC1)c1ccc(F)cc1`, the AC50 was 53.7 µM (active). With `CCCCC=O` the outcome was “inactive”. With `O=C(c1ccccc1)c1ccccc1` the outcome was “inactive”. In the case of `O=C1NS(=O)(=O)c2ccccc21`, the outcome is reported as “inactive”. For `CCCCC(CC)C(=O)O` (centres undefined), the outcome was “inactive”. In the case of `O=C(O)c1cccc(C(=O)O)n1`, the outcome is reported as “inactive”. In the case of `N=C(N)c1ccc(OCCCCCOc2ccc(C(=N)N)cc2)cc1`, the AC50 is reported as 17.3 µM (active). In the case of `Cc1ccc(C)c(S(=O)(=O)O)c1`, the AC50 is reported as 0.221 µM (active). In the case of `CC(C)c1c(C(=O)Nc2ccccc2)c(-c2ccccc2)c(-c2ccc(F)cc2)n1CC[C@@H](O)C[C@@H](O)CC(=O)O`, the AC50 is reported as 4.96 µM (active). In the case of `CCCCCCCCCCCC(=O)O`, the outcome is reported as “inactive”. With `Cc1ccc(S(=O)(=O)O)cc1` the outcome was “inactive”. For `CCC(C)c1ccccc1O` (centres undefined), the outcome was “inactive”. For `NS(=O)(=O)O`, the outcome was “inactive”. With `CC(C)[C@@H]1CC[C@@H](C)C[C@H]1O` the AC50 was 0.541 µM (active). With `NC(=NCCCCCCN=C(N)/N=C(\N)Nc1ccc(Cl)cc1)/N=C(\N)Nc1ccc(Cl)cc1` the AC50 was 10.6 µM (active). With `CN(Cc1cnc2nc(N)nc(N)c2n1)c1ccc(C(=O)N[C@@H](CCC(=O)O)C(=O)O)cc1` the AC50 was 0.551 µM (active). For `Cc1[nH]nc2c1N=C(c1ccccc1Cl)c1cc([N+](=O)[O-])ccc1N2`, the AC50 was 2.04 µM (active). With `C[C@]12CC[C@@H]3c4ccc(O)cc4CC[C@H]3[C@@H]1C[C@@H](O)[C@@H]2O` the AC50 was 1.16 µM (active). For `CCCCCCCCCCCCOC(=O)c1cc(O)c(O)c(O)c1`, the AC50 was 3.44 µM (active).

Reference: PubChem BioAssay (EPA / NIEHS)
